Tests used:
Assay in all cases: PBM binding z-score (relative to random genomic background probes); higher = stronger binding; sequences stand for … in GC…GCGATTGACAGCGTAGAATGAAGG
[1] = test system: FXR:RXRa (NR concentration 270 nM, RXRa partner concentration 90 nM)
Summary of the method: (§1)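 Custom Agilent 4×180K protein-binding microarrays carried double-stranded probes. Their 34-nt variable regions held direct-repeat seeds, single-nucleotide variants, half-site ablations and random human genomic background sequences. Arrays were incubated 1 h with ligand-free nuclear receptor dimers in PBS pH 7.4, 2% milk, 0.02% Triton X-100, 1 mM DTT, 0.2 mg/mL BSA and 0.4 mg/ml salmon testes DNA. Antibodies against each partner (one per run) detected binding, and scanned fluorescence was regression-normalized. Binding z-scores use random background probes as reference.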

[2] = test system: LXRa:RXRa (NR concentration 270 nM, RXRa partner concentration 90 nM)
Summary of the method: as §1

[3] = test system: LXRa homodimer (NR concentration 270 nM)
Summary of the method: as §1

[4] = test system: LXRb:RXRa (NR concentration 270 nM, RXRa partner concentration 90 nM)
Summary of the method: as §1

[5] = test system: LXRb homodimer (NR concentration 270 nM)
Summary of the method: as §1

[6] = test system: PPARa:RXRa (NR concentration 270 nM, RXRa partner concentration 90 nM)
Summary of the method: as §1

[7] = test system: PPARg:RXRa (NR concentration 180 nM, RXRa partner concentration 90 nM)
Summary of the method: as §1

[8] = test system: PPARg:RXRa 270nM:90nM, anti-RXR (NR concentration 270 nM, RXRa partner concentration 90 nM)
Summary of the method: as §1

[9] = test system: PPARg:RXRa 30nM:10nM, anti-RXR (NR concentration 30 nM, RXRa partner concentration 10 nM)
Summary of the method: as §1

[10] = test system: PPARg:RXRa 90nM:30nM, anti-RXR (NR concentration 90 nM, RXRa partner concentration 30 nM)
Summary of the method: as §1

[11] = test system: PPARg:RXRa DBDmut IVT, anti-RXR (DBD mutation: RXRa K156A/R161A, NR concentration 270 nM, RXRa partner concentration 90 nM)
Summary of the method: as §1

[12] = test system: PPARg:RXRa IVT, anti-PPARg (NR concentration 270 nM, RXRa partner concentration 90 nM)
Summary of the method: as §1

[13] = test system: PPARg DBDmut:RXRa IVT, anti-PPARg (DBD mutation: PPARg1 K132A/R137A, NR concentration 270 nM, RXRa partner concentration 90 nM)
Summary of the method: as §1

[14] = test system: PPARg DBDmut IVT, anti-PPARg (DBD mutation: PPARg1 K132A/R137A, NR concentration 270 nM)
Summary of the method: as §1

[15] = test system: PPARg homodimer (NR concentration 180 nM)
Summary of the method: as §1

[16] = test system: PXR:RXRa (NR concentration 270 nM, RXRa partner concentration 90 nM)
Summary of the method: as §1

[17] = test system: PXR homodimer (NR concentration 270 nM)
Summary of the method: as §1

[18] = test system: RARa:RXR (NR concentration 270 nM, RXRa partner concentration 90 nM)
Summary of the method: as §1

[19] = test system: RARa homodimer (NR concentration 270 nM)
Summary of the method: as §1

[20] = test system: RARb:RXRa (NR concentration 270 nM, RXRa partner concentration 90 nM)
Summary of the method: as §1

For ATCTCTAGGTAAGACTCAGTTCAGTGGAGAACGC, the PBM binding z-score [1] was 0.367, the PBM binding z-score [2] was 0.505 and the PBM binding z-score [3] was 0.914. For the same sequence, the PBM binding z-score [4] was 0.328, the PBM binding z-score [5] was 0.692 and the PBM binding z-score [6] was 0.228. The PBM binding z-score [7] was 0.00731, the PBM binding z-score [8] was 0.28 and the PBM binding z-score [9] was 0.129. It also gave a PBM binding z-score [10] of 0.315, a PBM binding z-score [11] of 1.76 and a PBM binding z-score [12] of 1.05. For the same sequence, the PBM binding z-score [13] was 0.655, the PBM binding z-score [14] was 0.595 and the PBM binding z-score [15] was 1.2. The PBM binding z-score [16] was 1.32, the PBM binding z-score [17] was 1.24 and the PBM binding z-score [18] was 0.355. For the same sequence, the PBM binding z-score [19] was 0.601 and the PBM binding z-score [20] was 0.727.

With CGTCCAAGGTCAAGGTCCGTGAAAGAGACTCGAA the PBM binding z-score [1] was 7.33, the PBM binding z-score [2] was 5.22 and the PBM binding z-score [3] was 0.155. The PBM binding z-score [4] was 3.84, the PBM binding z-score [5] was 0.0848 and the PBM binding z-score [6] was 5.79. For the same sequence, the PBM binding z-score [7] was 5.02, the PBM binding z-score [8] was 5.3 and the PBM binding z-score [9] was 1.9. The PBM binding z-score [10] was 3.92, the PBM binding z-score [11] was 3.62 and the PBM binding z-score [12] was 3.88. For the same sequence, the PBM binding z-score [13] was 0.152, the PBM binding z-score [14] was -0.702 and the PBM binding z-score [15] was 2.49. It also gave a PBM binding z-score [16] of 3.69, a PBM binding z-score [17] of 0.711 and a PBM binding z-score [18] of 4.47. For the same sequence, the PBM binding z-score [19] was 0.5 and the PBM binding z-score [20] was 5.29.

Sequence CCTACCGGGCCATCAGGTCATTGATATCAACGTT has a PBM binding z-score [1] of 1.4, a PBM binding z-score [2] of 1.26 and a PBM binding z-score [3] of 1.91. It also gave a PBM binding z-score [4] of 1.66, a PBM binding z-score [5] of 0.209 and a PBM binding z-score [6] of 1.93. The PBM binding z-score [7] was 0.875, the PBM binding z-score [8] was 1.59 and the PBM binding z-score [9] was -0.00582. For the same sequence, the PBM binding z-score [10] was 1.09, the PBM binding z-score [11] was 0.52 and the PBM binding z-score [12] was 1.97. It also gave a PBM binding z-score [13] of -0.847, a PBM binding z-score [14] of -0.348 and a PBM binding z-score [15] of 1.25. It also gave a PBM binding z-score [16] of 1.64, a PBM binding z-score [17] of 0.864 and a PBM binding z-score [18] of 1.95. For the same sequence, the PBM binding z-score [19] was 0.127 and the PBM binding z-score [20] was 2.21.

CCTGCTAGGTCGTGGTCAGCTAATCTACAGTATG showed a PBM binding z-score [1] of 0.204, a PBM binding z-score [2] of 0.138 and a PBM binding z-score [3] of -0.589. For the same sequence, the PBM binding z-score [4] was 0.0814, the PBM binding z-score [5] was -0.563 and the PBM binding z-score [6] was 0.699. For the same sequence, the PBM binding z-score [7] was -0.0367, the PBM binding z-score [8] was 0.111 and the PBM binding z-score [9] was -0.191. The PBM binding z-score [10] was 0.0176, the PBM binding z-score [11] was 1.33 and the PBM binding z-score [12] was 0.742. The PBM binding z-score [13] was -0.546, the PBM binding z-score [14] was -0.828 and the PBM binding z-score [15] was 0.0786. For the same sequence, the PBM binding z-score [16] was 0.00895, the PBM binding z-score [17] was -0.22 and the PBM binding z-score [18] was 0.444. For the same sequence, the PBM binding z-score [19] was -0.694 and the PBM binding z-score [20] was 1.71.

With TAGCCTAGGTCATGGGCCAGTAGACCACGCGAAC the PBM binding z-score [1] was 4.96, the PBM binding z-score [2] was 3.57 and the PBM binding z-score [3] was 0.0345. It also gave a PBM binding z-score [4] of 2.2, a PBM binding z-score [5] of -0.335 and a PBM binding z-score [6] of 4.38. It also gave a PBM binding z-score [7] of 4.13, a PBM binding z-score [8] of 3.94 and a PBM binding z-score [9] of 1.03. For the same sequence, the PBM binding z-score [10] was 3.07, the PBM binding z-score [11] was 1.37 and the PBM binding z-score [12] was 3.63. The PBM binding z-score [13] was 0.0866, the PBM binding z-score [14] was 0.107 and the PBM binding z-score [15] was 0.936. For the same sequence, the PBM binding z-score [16] was 1.5, the PBM binding z-score [17] was -0.436 and the PBM binding z-score [18] was 2.64. The PBM binding z-score [19] was -0.0215 and the PBM binding z-score [20] was 3.92.

In the case of GCTGCTAGGTCCACTGATGGTCAGCTAAAGCTCG, the PBM binding z-score [1] is reported as -0.489, the PBM binding z-score [2] is reported as -0.3 and the PBM binding z-score [3] is reported as -0.698. It also gave a PBM binding z-score [4] of -0.586, a PBM binding z-score [5] of -0.746 and a PBM binding z-score [6] of -0.509. It also gave a PBM binding z-score [7] of -0.592, a PBM binding z-score [8] of -0.813 and a PBM binding z-score [9] of -0.963. It also gave a PBM binding z-score [10] of -0.946, a PBM binding z-score [11] of 0.0704 and a PBM binding z-score [12] of -0.423. The PBM binding z-score [13] was -1.19, the PBM binding z-score [14] was -1.02 and the PBM binding z-score [15] was -1.01. For the same sequence, the PBM binding z-score [16] was -0.525, the PBM binding z-score [17] was -1.03 and the PBM binding z-score [18] was -0.598. For the same sequence, the PBM binding z-score [19] was -1.55 and the PBM binding z-score [20] was 0.403.

With AGAATGAGGTGATTAAGATCAGGGAATTGCGGTC the PBM binding z-score [1] was -0.0476, the PBM binding z-score [2] was -0.338 and the PBM binding z-score [3] was -0.29. For the same sequence, the PBM binding z-score [4] was -0.384, the PBM binding z-score [5] was -0.427 and the PBM binding z-score [6] was 0.785. The PBM binding z-score [7] was 0.618, the PBM binding z-score [8] was 0.415 and the PBM binding z-score [9] was -0.0538. The PBM binding z-score [10] was 0.0296, the PBM binding z-score [11] was 2.96 and the PBM binding z-score [12] was 2.25. The PBM binding z-score [13] was 0.816, the PBM binding z-score [14] was -0.56 and the PBM binding z-score [15] was -0.484. The PBM binding z-score [16] was -0.0501, the PBM binding z-score [17] was -0.416 and the PBM binding z-score [18] was 0.0955. The PBM binding z-score [19] was -0.457 and the PBM binding z-score [20] was 0.268.

Reference: the supplement of paper PMC6555819
